Experimental data: PubChem BioAssay (NCATS)
Records with an inconclusive call do not appear. Activity calls are given as the source filed them. Unless noted, the call rests on the fitted dose curve; in most records, active means well fitted curve in either direction with a large enough effect (not every such curve was filed as active); inconclusive means small, poorly fitted or top-dose-only effect, or another doubt; inactive means flat fitted curve, though single readings scatter.

Columns and labels:
[1] = target: Lysosomal acid glucosylceramidase (Homo sapiens) (UniProt P04062); assay: Glucocerebrosidase-p2 (AID 348; in the data active means potency below about 10 µM; further: potency means the concentration at half of the fitted maximal effect); settings: purified GBA, blue fluorogenic substrate, 40 min
In short: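 Normal human glucocerebrosidase (0.2 nM) with blue fluorogenic substrate (80 uM final) in citrate/phosphate pH 5.9 with 10mM sodium taurocholate, 0.01% tween-20; 40 min RT, NaOH/glycine stop; fluorescence Ex 365/Em 440; AC50 from a titration from 0.6 nM upwards.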

[2] = AP1 Signaling Pathway (AID 357); settings: ME-180 AP-1-bla reporter, EGF-induced, beta-lactamase ratio, 5 h; at 7.69 µM (top of the series) unless noted; further: on the % scale 0 is the no-effect control and ±100 the full control effect
In short: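 AP-1-bla ME-180 cells with beta-lactamase reporter under AP-1 response element, stimulated with EC50 EGF; compounds titrated, 5 hours at 37 degrees Celsius. CCF4 read at 460/530 nm ratio; positive and negative modulators judged by AC50.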

[3] = target: Cytochrome P450 1A2 (Homo sapiens) (UniProt P05177); assay: p450-cyp1a2 (AID 410; calls by dose curve; further: potency means the concentration at half of the fitted maximal effect;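 on activity change, negative = inhibition: -100% = full effect of reference inhibitor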); settings: recombinant CYP1A2, luciferin-ME demethylation, luminescence; series mostly up to 11.4 µM
In short: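 Luminescent demethylation readout: Luciferin-ME (100uM, equal to Km) turned over by 20nM CYP1A2 for 60 min at room temperature after NADPH regeneration addition, following 10 min compound preincubation. Normalization used 57 uM furafylline as full inhibition.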

[4] = NFAT Signaling Pathway (AID 444); settings: Jurkat NFAT-bla M1, carbachol, beta-lactamase ratio, 5 h; at 7.69 µM (top of the series) unless noted;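 further: carbachol stimulus at about its EC50 of 1 µM final; on the % scale 0 is the no-effect control and ±100 the full control effect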
In short: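 Jurkat cells with NFAT-driven β-lactamase reporter and co-expressed M1 receptor, stimulated with carbachol (final 1 uM, ~EC50), compound titration, 5 h at 37 °C. CCF4 loaded 1 h at RT; 460/530 nm ratio gave %activity and AC50.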

[5] = Stat Signaling Pathway (AID 446); settings: ME-180 SIE beta-lactamase reporter, IL-6 stimulated, 5 h; at 7.69 µM (top of the series) unless noted;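 further: ME-180 cervical cancer cells given 40 pM IL-6 alongside compound; SIE-controlled beta-lactamase reporter measured as 460/530 nm FRET emission ratio; on the % scale 0 is the no-effect control and ±100 the full control effect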
In short: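 FRET read-out (405 nm excitation, 460/530 nm emission) of a beta-lactamase reporter under a STAT-inducible element in ME-180 cervical carcinoma cells. Cells with compound receive 40 pM IL-6 for 5 h. Values are normalised to AC90 stimulation and AC90 JAK-inhibitor controls.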

[6] = target: Glucocorticoid receptor (Homo sapiens) (UniProt P04150); assay: GR-GFP Redistribution (AID 450;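 active means compounds whose dose series gives a full or clear partial fitted curve of increased nuclear translocation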; further: potency means the concentration at half of the fitted maximal effect); settings: U2OS GR-GFP nuclear translocation, laser cytometry, 2 h
[7] = target: Glucocorticoid receptor (Homo sapiens) (UniProt P04150); assay: GR-EFC Redistribution (AID 451; calls by dose curve; further: potency means the concentration at half of the fitted maximal effect); settings: CHO-K1 GR-EFC translocation, beta-gal luminescence, 2 h
In short: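 CHO-K1 cells expressing nuclear EA and GR-ED fragments of b-gal; compounds titrated up to 46 uM final, 2 h at 37 C. GR nuclear translocation read as complemented b-gal luminescence after 1 h RT detection.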

[8] = target: Mitogen-activated protein kinase 10 (Mus musculus) (UniProt Q61831); assay: JNK3 AlphaScreen Assay (AID 530); settings: JNK3 lysate, c-Jun phosphorylation; series mostly up to 11.4 µM;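 further: kinase came from lysate of stimulated human HepG2 cells; signal reports phosphorylation of biotinylated GST-cJun 1-79 at Ser73 with 10 µM ATP; on the % scale 0 is the no-effect control and ±100 the full control effect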
In short: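 Activity was read by AlphaScreen after JNK3-containing HepG2 lysate (cytokine pre-activated) phosphorylated biotinylated GST-cJun with 10 uM ATP at room temperature. Phospho-Ser73 cJun antibody with Protein-A acceptor beads provided detection.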

[9] = target: 3',5'-cyclic-AMP phosphodiesterase 4B (Homo sapiens) (UniProt Q07343); assay: qHTS Assay for Inhibitors of PDE-IV (AID 607; active means well fitted activation curve with a large enough effect in the main read-out, with a control signal flat, not every such curve was filed as active; further: % of control where 0% means no effect); settings: HEK293 ACTOne CNG channel cells, membrane potential fluorescence; series mostly up to 22.9 µM
In short: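 Cell-based read-out of cAMP via a modified cyclic nucleotide-gated channel and membrane potential dye (535/590 nm) in HEK293 cells expressing PDE4 endogenously. Compounds tested up to 22.9 uM final; 100 uM RO 20-1724 reference.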

[10] = target: Cytochrome P450 2C19 (Homo sapiens) (UniProt P33261); assay: qHTS Assay for Inhibitors and Substrates of Cytochrome P450 2C19 (AID 899; active means well fitted inhibition curve with a large enough effect; further: nearly all actives have a fitted effect of over 60% in size; further: potency means the concentration at half of the fitted maximal effect); settings: recombinant CYP2C19, luciferin-H EGE luminescence; series mostly up to 11.4 µM
In short: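 Luminescent read-out of luciferin formed from Luciferin-H EGE (10uM, equal to KM). Enzyme 5nM in 50mM KPO4; compound added, 10 min at 37C, then NADPH regenerating system for 60 min at 37C. Full inhibition defined by 57uM ketoconazole.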

[11] = qHTS Assay for Identification of Small Molecule Agonists for Hypoxia Response Element Signaling Pathway (AID 914; active means well fitted activation curve with a large enough effect in the signal ratio, with a control signal flat, not every such curve was filed as active; the % refers to the signal ratio; further: % of control where 0% means no effect); settings: ME-180 (cervical carcinoma) HRE-bla reporter, beta-lactamase ratio, CoCl2, 17 h; activation: active compounds read high
In short: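 Reporter activity (beta-lactamase, CCF4 460nm/530nm ratio) in HRE-bla ME-180 cells is recorded after 17 h compound exposure with EC50 CoCl2 at 37 degrees Celsius. AC50 values come from titration data.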

Chain of Cytochrome P450 1A2 (Homo sapiens) (P05177 whole entry, looked up): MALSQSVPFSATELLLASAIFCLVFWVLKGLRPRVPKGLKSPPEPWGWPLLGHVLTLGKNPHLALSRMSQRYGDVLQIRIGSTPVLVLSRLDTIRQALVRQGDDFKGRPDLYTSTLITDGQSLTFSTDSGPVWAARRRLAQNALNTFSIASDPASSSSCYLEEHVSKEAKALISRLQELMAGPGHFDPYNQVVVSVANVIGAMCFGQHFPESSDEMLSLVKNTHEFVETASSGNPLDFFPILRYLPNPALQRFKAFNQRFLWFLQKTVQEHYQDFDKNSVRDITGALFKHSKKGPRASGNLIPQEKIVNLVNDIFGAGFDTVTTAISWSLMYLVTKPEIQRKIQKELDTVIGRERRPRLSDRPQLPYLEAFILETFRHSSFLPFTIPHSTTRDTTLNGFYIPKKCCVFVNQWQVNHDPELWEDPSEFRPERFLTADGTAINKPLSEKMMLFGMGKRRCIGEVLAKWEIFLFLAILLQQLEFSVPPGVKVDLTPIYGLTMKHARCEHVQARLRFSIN
Chain of Cytochrome P450 2C19 (Homo sapiens) (P33261 whole entry, looked up): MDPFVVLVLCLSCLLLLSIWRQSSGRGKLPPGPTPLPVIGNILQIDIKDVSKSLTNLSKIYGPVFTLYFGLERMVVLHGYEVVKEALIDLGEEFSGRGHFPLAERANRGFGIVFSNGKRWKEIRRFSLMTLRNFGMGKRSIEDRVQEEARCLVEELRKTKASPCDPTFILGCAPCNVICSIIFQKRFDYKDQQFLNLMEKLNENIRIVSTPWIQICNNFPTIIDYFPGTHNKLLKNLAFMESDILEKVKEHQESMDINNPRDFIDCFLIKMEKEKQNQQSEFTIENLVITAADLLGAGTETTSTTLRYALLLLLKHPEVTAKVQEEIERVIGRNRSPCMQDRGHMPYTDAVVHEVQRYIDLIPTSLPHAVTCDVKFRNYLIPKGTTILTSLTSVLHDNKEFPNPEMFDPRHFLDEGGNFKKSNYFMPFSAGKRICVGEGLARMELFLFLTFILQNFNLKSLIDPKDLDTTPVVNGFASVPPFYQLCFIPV
Chain of Glucocorticoid receptor (Homo sapiens) (P04150 whole entry, looked up, the tested form may be a part): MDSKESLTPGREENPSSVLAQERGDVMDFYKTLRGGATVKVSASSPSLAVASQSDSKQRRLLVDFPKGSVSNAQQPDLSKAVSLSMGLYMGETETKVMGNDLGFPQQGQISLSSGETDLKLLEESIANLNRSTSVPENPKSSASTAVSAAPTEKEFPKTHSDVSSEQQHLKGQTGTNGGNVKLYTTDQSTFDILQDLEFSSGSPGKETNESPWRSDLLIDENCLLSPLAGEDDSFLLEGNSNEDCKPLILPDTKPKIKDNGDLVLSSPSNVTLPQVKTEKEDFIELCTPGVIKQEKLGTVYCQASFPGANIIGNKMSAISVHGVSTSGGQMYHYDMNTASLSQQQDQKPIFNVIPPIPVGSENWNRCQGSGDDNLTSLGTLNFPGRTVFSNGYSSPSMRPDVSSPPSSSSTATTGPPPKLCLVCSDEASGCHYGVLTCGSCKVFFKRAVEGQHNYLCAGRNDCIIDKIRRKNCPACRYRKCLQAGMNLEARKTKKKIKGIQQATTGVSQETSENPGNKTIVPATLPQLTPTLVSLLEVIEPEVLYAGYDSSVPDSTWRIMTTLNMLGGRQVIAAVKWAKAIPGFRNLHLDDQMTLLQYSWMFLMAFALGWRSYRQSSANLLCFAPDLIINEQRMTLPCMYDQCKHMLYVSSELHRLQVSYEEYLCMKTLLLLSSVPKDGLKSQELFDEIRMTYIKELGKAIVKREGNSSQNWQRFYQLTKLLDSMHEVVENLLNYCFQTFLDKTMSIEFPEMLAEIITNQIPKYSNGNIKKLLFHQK
Chain of 3',5'-cyclic-AMP phosphodiesterase 4B (Homo sapiens) (Q07343 whole entry, looked up): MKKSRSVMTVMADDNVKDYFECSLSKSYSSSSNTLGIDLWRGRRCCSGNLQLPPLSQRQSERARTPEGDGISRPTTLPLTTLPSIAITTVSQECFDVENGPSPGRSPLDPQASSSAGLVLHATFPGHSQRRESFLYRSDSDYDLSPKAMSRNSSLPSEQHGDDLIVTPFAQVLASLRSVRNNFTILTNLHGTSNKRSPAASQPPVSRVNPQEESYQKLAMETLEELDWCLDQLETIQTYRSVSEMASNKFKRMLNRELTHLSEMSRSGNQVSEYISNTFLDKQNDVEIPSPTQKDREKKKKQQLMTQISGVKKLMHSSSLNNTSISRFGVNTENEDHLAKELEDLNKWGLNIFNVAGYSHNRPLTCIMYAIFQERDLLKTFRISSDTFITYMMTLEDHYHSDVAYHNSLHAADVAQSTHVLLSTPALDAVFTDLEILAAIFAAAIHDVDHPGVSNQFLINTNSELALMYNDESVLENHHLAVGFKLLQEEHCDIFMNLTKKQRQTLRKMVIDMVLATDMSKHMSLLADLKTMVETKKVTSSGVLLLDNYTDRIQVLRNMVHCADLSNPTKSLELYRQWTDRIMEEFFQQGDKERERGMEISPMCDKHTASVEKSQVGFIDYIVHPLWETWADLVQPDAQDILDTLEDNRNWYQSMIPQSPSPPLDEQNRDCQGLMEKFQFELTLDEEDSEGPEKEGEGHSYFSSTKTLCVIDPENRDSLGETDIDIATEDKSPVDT
Chain of Lysosomal acid glucosylceramidase (Homo sapiens) (P04062 whole entry, looked up): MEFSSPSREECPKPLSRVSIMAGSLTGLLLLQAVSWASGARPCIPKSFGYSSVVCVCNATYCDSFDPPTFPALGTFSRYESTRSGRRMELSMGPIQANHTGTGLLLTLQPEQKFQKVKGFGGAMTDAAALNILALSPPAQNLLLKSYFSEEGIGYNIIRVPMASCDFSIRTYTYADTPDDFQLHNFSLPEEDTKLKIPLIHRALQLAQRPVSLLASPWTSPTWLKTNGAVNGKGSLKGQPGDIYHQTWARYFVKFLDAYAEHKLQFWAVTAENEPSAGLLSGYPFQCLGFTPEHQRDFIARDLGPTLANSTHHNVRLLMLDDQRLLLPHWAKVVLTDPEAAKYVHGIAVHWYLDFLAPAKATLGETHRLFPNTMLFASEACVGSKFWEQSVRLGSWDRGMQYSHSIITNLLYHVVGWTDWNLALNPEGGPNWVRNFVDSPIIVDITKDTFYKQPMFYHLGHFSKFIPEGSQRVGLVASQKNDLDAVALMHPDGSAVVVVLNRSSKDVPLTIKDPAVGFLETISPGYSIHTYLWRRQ

O=C(CC1(O)CCCCC1)OC1CCCC1
inactive: Potency [1] > 11.4 µM | activity change, negative = inhibition [2] 8.55% | Potency [3] | activity change, negative = inhibition [4] 16.8% | activity, negative = inhibition [5] 4.14% | Potency [6] > 46 µM | Potency [7] > 9.22 µM | Potency [8] | Potency [9]
active: Potency [10] 1.58 µM

Cn1c(=O)c2c(nc(NCCNc3nc4c(c(=O)n(C)c(=O)n4C)n3C)n2C)n(C)c1=O
inactive: Potency [1] > 11.4 µM | activity change, negative = inhibition [2] 4.17% | Potency [3] | activity change, negative = inhibition [4] 8.54% | activity, negative = inhibition [5] 14.6% | Potency [6] > 46 µM | Potency [7] > 9.22 µM | Potency [8] | Potency [9] | Potency [10]

CN(C)Cc1ccc(C(C)(C)C)cc1-c1cc(C(C)(C)C)ccc1CN(C)C
active: Potency [3] 3.98 µM
inactive: Potency [1] > 11.4 µM | activity change, negative = inhibition [2] -1.36% | activity change, negative = inhibition [4] 6.36% | activity, negative = inhibition [5] -4.38% | Potency [6] > 46 µM | Potency [7] > 9.22 µM | Potency [8] | Potency [9] | Potency [10]

Cc1ccc(N(Cc2ccccc2)Cc2ccccc2)cc1
inactive: Potency [1] > 11.4 µM | activity change, negative = inhibition [2] 4.21% | activity change, negative = inhibition [3] -24.2% [at 2.29 µM] | activity change, negative = inhibition [4] -17.4% | activity, negative = inhibition [5] 3.16% | Potency [6] > 46 µM | Potency [7] > 9.22 µM | Potency [8] | Potency [9]
active: Potency [10] 2 µM

CC(C)CCC[C@@H](C)[C@@H]1CC[C@@H]2[C@H]3CC[C@H]4C[C@@H](N)CC[C@@]4(C)[C@@H]3CC[C@]21C
inactive: Potency [1] > 11.4 µM | activity change, negative = inhibition [2] 13.1% | Potency [3] | activity change, negative = inhibition [4] 26.8% | activity, negative = inhibition [5] 11.5% | Potency [6] > 46 µM | Potency [7] > 9.22 µM | Potency [8] | Potency [9] | activation [11] 7.37%

O[C@@H](COc1cccc2ccccc12)CN1CCOCC1
active: Potency [3] 3.98 µM
inactive: Potency [1] > 11.4 µM | activity change, negative = inhibition [2] 3.83% | activity change, negative = inhibition [4] 4.33% | activity, negative = inhibition [5] 3.7% | Potency [6] > 46 µM | Potency [7] > 9.22 µM | Potency [8] | Potency [9] | activation [11] 3.28%

CC1=N[C@@](C)(COC(=O)[C@]2(C)N[C@](C)(CO)CO2)COC1=O
inactive: Potency [1] > 11.4 µM | activity change, negative = inhibition [2] 0.84% | activity change, negative = inhibition [3] 6.9% [at 2.29 µM] | activity change, negative = inhibition [4] 9.08% | activity, negative = inhibition [5] 6.3% | Potency [6] > 46 µM | Potency [7] > 9.22 µM | Potency [8] | Potency [9] | activation [11] 5.98%

N=C(N)CCNC(=O)[C@@H]1CCC(N)=N1
inactive: Potency [1] > 11.4 µM | activity change, negative = inhibition [2] 4.22% | activity change, negative = inhibition [3] -3.4% [at 2.29 µM] | activity change, negative = inhibition [4] 3.47% | activity, negative = inhibition [5] 1.16% | Potency [6] > 46 µM | Potency [7] > 9.22 µM | Potency [8] | Potency [9] | Potency [10]

O=C1CCC(c2ccccc2)=NN1c1nc2ccccc2s1
inactive: Potency [1] > 11.4 µM | activity change, negative = inhibition [2] -11.1% | activity change, negative = inhibition [4] -3.68% | activity, negative = inhibition [5] -10.7% | Potency [6] > 46 µM | Potency [7] > 9.22 µM | Potency [8] | Potency [9] | activation [11] -16.7%
active: Potency [3] 0.398 µM

O=S(=O)(c1ccccc1)N1CN2CN(C1)CN(S(=O)(=O)c1ccccc1)C2
inactive: Potency [1] > 11.4 µM | activity change, negative = inhibition [2] -16.9% | Potency [3] | activity change, negative = inhibition [4] -4.88% | activity, negative = inhibition [5] -0.275% | Potency [6] > 46 µM | Potency [7] > 9.22 µM | Potency [8] | Potency [9] | activation [11] -1.12%

O=C(NCCO)c1ccc(Cl)cc1
active: Potency [3] 3.98 µM
inactive: Potency [1] > 11.4 µM | activity change, negative = inhibition [2] -0.923% | activity change, negative = inhibition [4] 9.91% | activity, negative = inhibition [5] 15.2% | Potency [6] > 46 µM | Potency [7] > 9.22 µM | Potency [8] | Potency [9] | activation [11] 9.98%

Cc1cc(CN2CCCCC2)c(O)c(CN2CCCCC2)c1
inactive: Potency [1] > 11.4 µM | activity change, negative = inhibition [2] 25.8% | activity change, negative = inhibition [3] -18.8% [at 2.29 µM] | activity change, negative = inhibition [4] -21.4% | activity, negative = inhibition [5] -1.32% | Potency [6] > 46 µM | Potency [7] > 9.22 µM | Potency [8] | Potency [9] | activation [11] 2.92%

COc1ccc(NC(=S)Nc2ccccc2)cc1
active: Potency [3] 1.26 µM | Potency [10] 2 µM
inactive: Potency [1] > 11.4 µM | activity change, negative = inhibition [2] 0.508% | activity change, negative = inhibition [4] 6.45% | activity, negative = inhibition [5] 10.3% | Potency [6] > 46 µM | Potency [7] > 9.22 µM | Potency [8] | Potency [9] | activation [11] 8.18%

CCO[P@]1(=O)OC[C@@H]2O[C@H](n3cnc4c(N)ncnc43)[C@H](O)[C@@H]2O1
inactive: Potency [1] > 11.4 µM | activity change, negative = inhibition [2] -10.8% | activity change, negative = inhibition [3] -15.6% [at 2.29 µM] | activity change, negative = inhibition [4] 4.19% | activity, negative = inhibition [5] -5.06% | Potency [6] > 46 µM | Potency [7] > 9.22 µM | Potency [8] | Potency [9] | activation [11] 10.2%

NS(=O)(=O)c1ccc(N=C2C(=O)Nc3ccccc32)cc1
inactive: Potency [1] > 11.4 µM | activity change, negative = inhibition [2] -4.71% | activity change, negative = inhibition [3] -12.7% [at 2.29 µM] | activity change, negative = inhibition [4] 4.31% | activity, negative = inhibition [5] 4.23% | Potency [6] > 46 µM | Potency [7] > 9.22 µM | Potency [8] | Potency [9] | activation [11] -6.17%
